Bioassay records: PubChem BioAssay, National Center for Advancing Translational Sciences (NCATS)
HT1080-NT tox: qHTS for induction of synthetic lethality in tumor cells producing 2HG: qHTS for the HT-1080-NT fibrosarcoma cell line | 360,000 compounds, 1.6% hits | HT-1080-NT fibrosarcoma viability, CellTiter-Glo ATP luminescence, 48 h | AID 686970, 2013 | Potency, µM (top dose mostly 46.1 µM), for the others: at the highest dose activity, negative = less viability, usual class: cytotoxic;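 further: NT is the 2HG producing partner of a matched IDH1 knockdown line; potency means the concentration at half of the fitted maximal effect; 0% = DMSO-treated cells and -100% = media-only wells without cells; nearly all actives have a fitted effect of over 55% in size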
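Fibrosarcoma NT cells, 750 per well in 5% FBS RPMI, were exposed to compound for 48 hours. Viability: CellTiter-Glo luminescence.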
HT1080 IDH1KD tx: qHTS for induction of synthetic lethality in tumor cells producing 2HG: qHTS for the HT-1080-IDH1KD cell line; HT-1080 IDH1 knockdown viability, ATP luminescence, 48 h; Potency, µM (series often up to 46.1 µM), without a hit: top-dose activity, negative = toxicity, usual class: cytotoxic; 360,000 compounds, 2% hits; AID 686971, 2013;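 further: potency means the concentration at half of the fitted maximal effect; 0% = DMSO wells and -100% = cell-free medium wells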
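After a 2 h attachment period, IDH1KD HT-1080 cells took pin-transferred compound for 48 h at 37 °C; ATP-based luminescence after 10 min room-temperature reagent incubation reported viability.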
TDP1 cell CPT: qHTS for Inhibitors of human tyrosyl-DNA phosphodiesterase 1 (TDP1): qHTS in cells in presence of CPT. chicken DT40 Tdp1-/-;hTDP1 cells + 20 nM CPT, ATP luminescence, 48 h. 420,000 compounds, 12% hits. Potency, µM (titrated, usually from 46.2 µM), for the others: top-dose activity change, negative = growth inhibition, usual class: inhibitors; further: potency means the concentration at half of the fitted maximal effect; nearly all actives have a fitted effect of over 55% in size
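Chicken DT40 Tdp1-/- cells stably complemented with human TDP1 were seeded at 400 cells/well in medium containing 20 nM camptothecin, exposed to pin-transferred compounds, and grown at 37 °C for at least 48 hr. Viability was read as ATP luminescence.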
12-LOX inh: Primary qHTS assay for inhibitors of human arachidonate 12S-lipoxygenase (ALOX12): Round 2 | purified 12hLO, xylenol orange hydroperoxide absorbance | Potency, µM (titrated, usually from 108 µM), without a hit: at the top dose activity change, negative = inhibition, most hits filed as inhibitors | Polyunsaturated fatty acid lipoxygenase ALOX12 (Homo sapiens), P18054 | 580,000 compounds, 1.1% hits; further: potency means the concentration at half of the fitted maximal effect
Target sequence (P18054 whole entry, looked up): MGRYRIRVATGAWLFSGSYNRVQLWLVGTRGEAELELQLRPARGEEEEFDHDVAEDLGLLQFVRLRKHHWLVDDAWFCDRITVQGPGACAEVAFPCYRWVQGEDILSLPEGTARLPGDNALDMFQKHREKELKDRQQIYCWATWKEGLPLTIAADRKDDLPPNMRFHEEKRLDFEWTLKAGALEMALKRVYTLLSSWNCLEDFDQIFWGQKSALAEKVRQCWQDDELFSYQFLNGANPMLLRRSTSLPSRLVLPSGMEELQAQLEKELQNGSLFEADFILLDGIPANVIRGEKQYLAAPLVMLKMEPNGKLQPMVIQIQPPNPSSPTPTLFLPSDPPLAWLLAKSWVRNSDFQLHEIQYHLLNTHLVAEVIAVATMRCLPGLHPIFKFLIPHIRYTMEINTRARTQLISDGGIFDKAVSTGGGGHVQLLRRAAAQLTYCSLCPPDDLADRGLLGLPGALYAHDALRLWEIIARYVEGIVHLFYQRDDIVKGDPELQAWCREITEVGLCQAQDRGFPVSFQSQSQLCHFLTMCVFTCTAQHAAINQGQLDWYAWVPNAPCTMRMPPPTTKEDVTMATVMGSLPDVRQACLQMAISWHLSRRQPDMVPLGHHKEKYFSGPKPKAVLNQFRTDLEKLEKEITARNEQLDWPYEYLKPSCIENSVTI
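Purified human 12hLO (150 nM final) in 25 mM Hepes, 0.01% Triton X-100, pH 7.0 was preincubated 15 min at room temperature with compound. Then 40 uM arachidonic acid was added, 30 min. Hydroperoxide was read by Fe-XO absorbance ratio 573/405 nm.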
IL1B secr inh: qHTS for Inhibitors of Inflammasome Signaling: IL-1-beta AlphaLISA Primary Screen; AID 743279, 2014; activity change, % at 57.5 µM; THP-1 LPS/ATP IL-1B secretion, AlphaLISA, 16 h; active compounds read low; 360,000 compounds, 4.7% hits; in the data active means activity change below about -50%; inconclusive means mostly about -30% to -49%
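Secreted IL-1B measured by AlphaLISA bead assay after 16 h compound exposure of THP-1 cells; compounds (final up to 57.5 uM) added 1 h before LPS (250 ng/mL) and ATP (1.25 mM) stimulation; lower signal means less secretion.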
DT40 TDP1 no CPT: qHTS for Inhibitors of human tyrosyl-DNA phosphodiesterase 1 (TDP1): qHTS in cells in absence of CPT; DT40 Tdp1-/- hTDP1 cells, no CPT, ATP luminescence, 48 h; Potency, µM (highest dose often 46.2 µM), for inactives: top-dose activity change, negative = growth inhibition, usual class: inhibitors; 420,000 compounds, 15% hits; AID 686978, 2013; further: potency means the concentration at half of the fitted maximal effect; nearly all actives have a fitted effect of over 55% in size
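DT40 Tdp1-/-;hTDP1 cells, no CPT (DMSO vehicle only), 400 cells/well; compounds pin-transferred; ≥48 hr, 37 °C; CellTiter-Glo 30 min RT dark, luminescence read.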
Starred values were filed as active, the others as inactive; ? = inconclusive; . = no result shown; [ ] = dose if it differs, or a comment. The sample as a whole holds a higher share of hits than the screen did. Unless noted, the call rests on the fitted dose curve; in most records, active means well fitted curve in the direction sought with a large enough effect; inconclusive means small, poorly fitted or top-dose-only effect, or another doubt; inactive means no such curve, though single readings can be large; an effect the other way counts as inactive or inconclusive. Unless noted, on the % scale 0 is the no-effect control and ±100 the full control effect.

SMILES	HT1080-NT tox	HT1080 IDH1KD tx	TDP1 cell CPT	12-LOX inh	IL1B secr inh	DT40 TDP1 no CPT
Cc1ccc2cc(CN(Cc3ccco3)C(=O)C3CCCCC3)c(=O)[nH]c2c1C	8.2%	18.7%	?	132.9%	-7.4	?
O=C1C2C3C=CC(C3=C3CCCCC3)C2C(=O)N1c1ccccc1 (stereo not drawn)	23.2%	23.6%	?	449.1%	-17.4	13µM*
O=C(Nc1ccc2c(c1)OCO2)N1CCN(c2ccccc2Cl)CC1	-7.1%	?	-24.0%	2.3%	-26.8	?
c1ccc(C2CNCCc3ccccc32)cc1 (stereo not drawn)	-18.0%	-2.6%	?	11.5%	0.0	-14.2%
CCc1ccc(S(=O)(=O)Nc2ccc(O)c3ccccc23)cc1	-19.1%	-8.1%	6.51µM*	0.0%	-15.6	6.51µM*
CCCOc1ccc(NC(=O)CC2C(=O)N(c3ccccc3)C(=O)N2CCC(C)C)cc1 (stereo not drawn)	.	.	?	-18.6%	.	14.6µM*
CC(O)CNCCCOc1ccc(C(C)(C)c2ccccc2)cc1 (stereo not drawn)	.	.	.	4.47µM*	.	.
CCC(=O)Nc1cccc(OCC(=O)NCc2sc(C)nc2CC)c1	.	.	.	33.3%	.	.
CSc1ccc(CN2CCC(Cc3ccccc3)CC2)cc1	-1.1%	-11.3%	?	1.58µM*	-3.6	?
CCOc1ccccc1NC(=O)C(C)n1nnc2sc3c(c2c1=O)CCCC3 (stereo not drawn)	.	.	?	-3.4%	.	14.6µM*
CCOC(=O)c1c(NC(=O)COC(=O)c2ccc(O)cc2)sc(C(=O)N(C)C)c1C	-0.6%	-4.5%	?	-0.6%	-1.4	23.1µM*
COc1ccc(-n2nnnc2C(c2ccnc3ccccc23)N2CCN(C/C=C/c3ccccc3)CC2)cc1 (stereo not drawn)	?	?	7.31µM*	?	?	4.61µM*
Cn1cnnc1Sc1cc(N2CCN(S(=O)(=O)c3ccc(Cl)c(Cl)c3)CC2)ccc1[N+](=O)[O-]	-29.9%	-29.7%	?	-6.3%	0.0	14.6µM*
COc1ccc2c(c1)c(C(=O)CN(C)C)c(C)n2C	.	.	-0.2%	?	.	-17.7%
CN(Cc1cnccn1)Cc1nc(Cc2ccccc2Cl)no1	9.9%	19.2%	-8.3%	8.1%	19.2	-8.4%
CC1Cc2ccccc2N1C(=O)CN1CCN(S(=O)(=O)c2cccs2)CC1 (stereo not drawn)	10.4%	-0.2%	?	0.2%	0.0	14.6µM*
O=C(CN1CCC2(CC1)OCCO2)Nc1cc(Cl)ccc1Cl	.	.	.	10.8%	.	.
O=C(CC1CCCCC1)NCC(=O)N1CCCCCCNC(=O)CC1c1ccccc1 (stereo not drawn)	.	.	.	14.5%	.	.
Cc1cc2nc3n(c(=O)c2n1CC(=O)Nc1ccccc1C(C)C)CCCCC3	.	.	.	17.1%	.	.
Cc1ccc(CCNC(=O)c2c[nH]c3ccc(S(=O)(=O)Nc4cccc(C(F)(F)F)c4)cc3c2=O)cc1	.	.	20.6µM*	-5.4%	.	?
COc1ccc(/C=N/Nc2nc(Nc3ccccc3)nc(N3CCCC3)n2)cc1	-7.0%	7.0%	?	-32.3%	-10.4	?
O=C(c1ccncc1)N1N=C(C2CC2)CC1(O)C(F)(F)F (stereo not drawn)	3.4%	11.7%	3.66µM*	-7.3%	4.6	5.17µM*
O=C(NCc1ccccc1)/C(=C/c1ccc(OC(F)F)cc1)c1ccccc1	-25.9%	-24.4%	?	-4.5%	-5.1	?
Cn1c(C(=O)NCCCN2CCOCC2)cc2c(=O)n(C)c3ccccc3c21	-1.5%	-4.0%	-14.4%	35.7%	-4.0	?
CCn1c2c(c(=O)n1-c1ccccc1)CCN(C(=O)Cc1ccc3c(c1)OCO3)C2	.	.	.	-10.2%[176 µM]	.	.
SMILES	HT1080-NT tox	HT1080 IDH1KD tx	TDP1 cell CPT	12-LOX inh	IL1B secr inh	DT40 TDP1 no CPT
CCCCN(CC)C(=O)c1nn(-c2ccc(OC)cc2)c(=O)c2c1c1ccccc1n2C	.	.	?	-18.7%	.	23.1µM*
COc1ccc2c(COC(=O)CNC(=O)c3ccc(C)c(C)c3)cc(=O)oc2c1	.	.	.	-18.7%	.	.
Cc1ccc(C)c(N2CCN(Cc3csc(C)c3)CC2)c1	.	.	?	-14.6%	.	23.1µM*
COc1cccc(NC(=O)c2cnc(SCC(=O)NCc3ccc4c(c3)OCO4)n(C)c2=O)c1	6.9%	6.3%	20.6µM*	-5.2%	-10.7	11.6µM*
COC(=O)c1cccc(Nc2nc3ccccc3nc2C)c1	-26.2%	?	18.4µM*	130.3%	13.2	?
Cc1ccc(/C=N/Nc2cc(C)nc(N3CCOCC3)n2)cc1	-16.6%	-19.7%	10.2%	0.0%	-7.0	?
O=c1c(S(=O)(=O)c2ccccc2)c[nH]c2cc(F)c(F)cc12	.	.	.	-26.4%	.	.
Clc1ccc(Cn2ncc3c(NCc4ccco4)ncnc32)c(Cl)c1	?	?	?	?	11.7	?
C/[N+]([O-])=C/c1c(OCc2ccccc2)ccc2ccccc12	-0.3%	-2.7%	-0.9%	.	-11.2	23.1µM*
Cn1nc(C(C)(C)C)cc1C(=O)NCc1ccc(N2CCCC2=O)cc1	?	?	3.26µM*	-2.8%	-11.7	2.31µM*
Cc1ccc(C)c(N2CCN(C3=C(c4ccccc4)C(=O)c4ccccc43)CC2)c1	.	.	7.31µM*	-16.3%	.	16.4µM*
Cc1cc(NC(=O)NCc2nc(-c3ccccc3C)oc2C)ccc1Cl	.	.	.	-3.7%	.	.
Cc1ccc(CNC(=O)N2CCC(Oc3ncccc3C(=O)N3CCOCC3)C2)cc1 (stereo not drawn)	.	.	.	33.6%	.	.
Cc1ccc(C(=O)Nc2cccc(C(F)(F)F)c2)cc1Nc1ccccn1	4.0%	-1.4%	20.6µM*	?	27.0	16.4µM*
Nc1c(C(=O)Nc2ccccc2)sc2ncc([N+](=O)[O-])cc12	?	?	-4.5%	-11.7%	-7.4	?
COc1ccc(CCC(=O)N2CCC(Cc3nc(C4CC4)n[nH]3)CC2)cc1	.	.	.	-2.8%	.	.
Clc1ccccc1-c1nccc(-n2ccnc2)n1	.	.	3.7%	?	.	-1.1%
CCCN1CNc2c(c(=O)[nH]c(=S)n2CCc2cccc(Cl)c2Cl)C1	-19.7%	-16.6%	?	.	.	10µM*
CCOC(=O)c1cc([N+](=O)[O-])cc([N+](=O)[O-])c1Sc1ncnc2nc[nH]c12	4.61µM*	4.61µM*	1.84µM*	-24.8%	-100.1*	2.59µM*
